Hits are enriched below; roughly 17% of the tested compounds scored in any of these assays.
HT1080-NT tox: qHTS for induction of synthetic lethality in tumor cells producing 2HG: qHTS for the HT-1080-NT fibrosarcoma cell line. HT-1080-NT fibrosarcoma viability, CellTiter-Glo ATP luminescence, 48 h. Potency, µM (top dose mostly 46.1 µM), actives largely listed as cytotoxic. 360,000 compounds, 1.6% hits. AID 686970, 2013;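 further: NT is the 2HG producing partner of a matched IDH1 knockdown line; nearly all actives have a fitted effect of over 55% in size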
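Fibrosarcoma NT cells, 750 per well in 5% FBS RPMI, were exposed to compound for 48 hours. Viability: CellTiter-Glo luminescence.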
DT40 TDP1 no CPT: qHTS for Inhibitors of human tyrosyl-DNA phosphodiesterase 1 (TDP1): qHTS in cells in absence of CPT. DT40 Tdp1-/- hTDP1 cells, no CPT, ATP luminescence, 48 h. Potency, µM (doses to about 46.2 µM), hits mostly inhibitors. 420,000 compounds, 15% hits. AID 686978, 2013; further: nearly all actives have a fitted effect of over 55% in size
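Stably hTDP1-transfected Tdp1-null chicken DT40 cells were treated with library compounds minus camptothecin and grown for at least 48 hr at 37 °C, after which cellular ATP was quantified by luminescence.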
TDP1 cell CPT: qHTS for Inhibitors of human tyrosyl-DNA phosphodiesterase 1 (TDP1): qHTS in cells in presence of CPT | 420,000 compounds, 12% hits | chicken DT40 Tdp1-/-;hTDP1 cells + 20 nM CPT, ATP luminescence, 48 h | AID 686979, 2013 | Potency, µM (highest dose often 46.2 µM), most hits filed as inhibitors; further: nearly all actives have a fitted effect of over 55% in size
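Chicken DT40 Tdp1-/- cells complemented with human TDP1, 400 cells/well, exposed to compounds plus 20 nM camptothecin for at least 48 h at 37 C; viability read as ATP content by CellTiter-Glo luminescence.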
TGFb SMAD3 inh: qHTS for Inhibitors of TGF-b | Potency, µM (series often up to 46.1 µM), most hits filed as inhibitors | 410,000 compounds, 1.2% hits | HepG2 CAGA-GFP TGF-b/SMAD3 reporter, GFP fluorescence, 18 h; TGF-beta stimulated, 500 pg/mL final; further: nearly all actives have a fitted effect of over 65% in size
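HEPG2 CAGA-GFP cells (1000/well, DMEM with 1% FBS) were pre-incubated 2 h at 37 degrees C, given compound by pin tool, then stimulated with TGF-beta at 500 pg/mL final for 18 h before per-cell GFP fluorescence imaging.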
HepG2 tox: qHTS for Inhibitors of TGF-b: Cytotox Counterscreen; HepG2 CAGA-GFP viability, ATP luminescence, 18 h; Potency, µM (top dose mostly 46.1 µM), actives largely listed as cytotoxic; 410,000 compounds, 0.76% hits
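HepG2 CAGA-GFP cells (1000/well, DMEM with 1% FBS) received compound, then TGF-beta at 500 pg/mL final, and were incubated 18 hours at 37 degrees C. Viability was read by CellTiter-Glo luminescence. Media-only wells were set as complete cell-killing and DMSO as no toxicity.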
HT1080 IDH1KD tx: qHTS for induction of synthetic lethality in tumor cells producing 2HG: qHTS for the HT-1080-IDH1KD cell line. AID 686971, 2013. 360,000 compounds, 2% hits. Potency, µM (series often up to 46.1 µM), actives largely listed as cytotoxic. HT-1080 IDH1 knockdown viability, ATP luminescence, 48 h
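IDH1KD HT-1080 cells, 750/well, RPMI + 5% FBS; compound pinned after 2 h settling; 48 h, 37 °C; CellTiter-Glo luminescence; % activity normalised to DMSO and no-cell wells; curves fitted, classed by r2 and efficacy.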
Each line names hits and unclear results; the compound was inactive in the other large screens. The call rests on the fitted dose curve; in most records, active means well fitted curve in the direction sought with a large enough effect; inconclusive means small, poorly fitted or top-dose-only effect, or another doubt; inactive means no such curve, though single readings can be large; an effect the other way counts as inactive or inconclusive.

CC(=O)Nc1nnc(SCC(=O)Nc2nc(C)cs2)s1	none
C=CCc1cccc(/C=N/NC(=O)CCC(=O)Nc2ccc(F)cc2)c1O	HT1080-NT tox inconclusive, DT40 TDP1 no CPT 8.2µM, TDP1 cell CPT 9.2µM, TGFb SMAD3 inh inconclusive, HT1080 IDH1KD tx 23µM
Cn1nnnc1Sc1ncnc2scc(-c3ccc(Cl)cc3)c12	TGFb SMAD3 inh inconclusive (no result: HT1080-NT tox, DT40 TDP1 no CPT, TDP1 cell CPT, HT1080 IDH1KD tx)
C=C(C)CNC(=S)N/N=C/c1ccc([N+](=O)[O-])cc1	none
N#Cc1cccc(NC(=O)COC(=O)Cn2nc(-c3ccccc3)oc2=O)c1	none
CNC(=O)[C@H](C)[C@@H]1C[C@@]1(C)[C@@H](NC(=O)OCc1ccccc1)c1ccccc1	TDP1 cell CPT inconclusive
Cc1ccc(/C=C/C(=O)NCCc2cccc(Cl)c2)o1	HT1080-NT tox inconclusive, DT40 TDP1 no CPT 18µM, TDP1 cell CPT 10µM, HT1080 IDH1KD tx inconclusive
Cc1ccccc1Nc1sc(C(=O)Nc2cccc(Cl)c2)c(N)c1C(N)=O	TGFb SMAD3 inh inconclusive
Cc1cc(NS(=O)(=O)c2ccc(NC(=O)COc3ccc(Br)cc3)cc2)nc(C)n1	DT40 TDP1 no CPT inconclusive, TDP1 cell CPT 15µM
CSc1ccccc1OCc1cc(C(=O)NC(C)c2cnn(C)c2)no1 (stereo unspecified)	DT40 TDP1 no CPT inconclusive, TDP1 cell CPT inconclusive
CCOc1ccc(NC(=O)Cn2c(CCC(=O)O)ccc2-c2ccc(C)cc2)cc1	DT40 TDP1 no CPT inconclusive (no result: HT1080-NT tox, HT1080 IDH1KD tx)
CC1=C(C(=O)Nc2ccc(CC(=O)NCc3ccccc3C)cc2)SCCO1	HT1080-NT tox inconclusive, DT40 TDP1 no CPT inconclusive, TDP1 cell CPT inconclusive, HT1080 IDH1KD tx inconclusive
O=C(Nc1ccccc1O)c1c(O)c2c([nH]c1=O)CCCC2	HT1080-NT tox inconclusive, DT40 TDP1 no CPT inconclusive, TDP1 cell CPT inconclusive, TGFb SMAD3 inh 13µM, HT1080 IDH1KD tx inconclusive
Cc1cc(C)nc(NS(=O)(=O)c2ccc(NS(=O)(=O)c3ccc(F)c(F)c3)cc2)n1	none
Cc1nc(N2CCCCC2)sc1C(=O)c1ccc(SCCO)c([N+](=O)[O-])c1	DT40 TDP1 no CPT 18.4µM, TDP1 cell CPT inconclusive
CSc1nc(C(=O)N2CCc3c(cnc(C)c3CNC(=O)c3ccc4c(c3)OCO4)C2)cs1	DT40 TDP1 no CPT 0.16µM, TDP1 cell CPT 0.13µM (no result: HT1080-NT tox, TGFb SMAD3 inh, HepG2 tox, HT1080 IDH1KD tx)
CCn1c(CNC(=O)Cc2ccc(OC)cc2)nnc1SCC(=O)c1ccc(Br)cc1	DT40 TDP1 no CPT inconclusive
O=S(OCCN1CCOCC1)C(c1ccccc1)c1ccccc1 (stereo unspecified)	DT40 TDP1 no CPT inconclusive, TDP1 cell CPT inconclusive
COc1ccc(C2=NN(C(=O)CSc3nnc(-c4ccccc4F)o3)C(c3ccco3)C2)cc1 (stereo unspecified)	DT40 TDP1 no CPT 20.6µM, TDP1 cell CPT inconclusive
CCOC(=O)C1=C(C)Nc2ccccc2N=C1NC(=O)c1cc(C)on1	none
O=C1/C(=C\c2cccc(O)c2O)SC(=S)N1Cc1ccccc1	HT1080-NT tox inconclusive, DT40 TDP1 no CPT 23µM, TDP1 cell CPT inconclusive, TGFb SMAD3 inh inconclusive, HT1080 IDH1KD tx inconclusive
CCOC(=O)c1c(C)[nH]c(C(=O)OCc2ccccc2)c1C	DT40 TDP1 no CPT inconclusive
O=C(NCCCc1nc2ccccc2n1Cc1ccc(Cl)cc1)c1ccco1	DT40 TDP1 no CPT 16µM, TDP1 cell CPT inconclusive (no result: HT1080-NT tox, TGFb SMAD3 inh, HT1080 IDH1KD tx)
CC(C)[C@H](NS(=O)(=O)c1ccccc1)C(=O)OCC(=O)N1N=C(c2ccc(Cl)cc2)CC1c1ccco1 (stereo partly specified)	HT1080-NT tox inconclusive, DT40 TDP1 no CPT 13µM, TDP1 cell CPT 18.4µM, TGFb SMAD3 inh inconclusive, HT1080 IDH1KD tx inconclusive
COc1ccccc1N(C)S(=O)(=O)c1ccc(C(=O)N(C)Cc2cccc(F)c2)cc1	DT40 TDP1 no CPT 16µM, TDP1 cell CPT 16µM
O=C(CSc1nnc2c(Cl)cc(C(F)(F)F)cn12)Nc1ccc2c(c1)OCO2	none
COc1ccc(O)c(/C=N\NC(=O)CCn2nnc3ccccc32)c1	HT1080-NT tox inconclusive, DT40 TDP1 no CPT 23µM, TDP1 cell CPT inconclusive, TGFb SMAD3 inh inconclusive, HT1080 IDH1KD tx inconclusive
COc1ccccc1-c1cc2nc(C)c(CCC(=O)NC(C)CCc3ccco3)c(C)n2n1 (stereo unspecified)	DT40 TDP1 no CPT 21µM, TDP1 cell CPT 23µM, TGFb SMAD3 inh inconclusive
CCn1c2ccccc2c2cc(NC(=O)Cc3ccc(S(=O)(=O)N4CCOCC4)s3)ccc21	DT40 TDP1 no CPT inconclusive, TDP1 cell CPT inconclusive, HT1080 IDH1KD tx inconclusive
CC(C)NC(=S)N=Nc1c(O)[nH]c2ccc(C(C)C)cc12	DT40 TDP1 no CPT 5.2µM, TDP1 cell CPT 5.8µM, TGFb SMAD3 inh inconclusive
COc1cc(/C=C/C(=O)OCC(=O)N2CCC(Cc3ccccc3)CC2)ccc1O	DT40 TDP1 no CPT 15µM, TDP1 cell CPT inconclusive, TGFb SMAD3 inh inconclusive, HT1080 IDH1KD tx inconclusive
O=C(Nc1ccc(Oc2ccccc2)cc1)C1CC1	DT40 TDP1 no CPT 18µM, TDP1 cell CPT 21µM
COc1cc(/C=N/NC(=O)c2cc(-c3cccn3C)n[nH]2)cc(OC)c1OC	DT40 TDP1 no CPT 21µM, TDP1 cell CPT 21µM
